Assay results reported in PubChem BioAssay.
Where “and” joins values, the source holds several entries; their conditions need not be identical. Identical values can stand only once. Calls of active or inactive are those of the source. Rule as the data show it, unless noted: active = parasite load remaining mostly below about 12% (no sharp cut-off); inactive = mostly above about 10%.

Legend:
[1] = BT084 cell growth, single and combined drugs, ICGC_MB145, cisplatin and BGB IC40 combos (AID 1671461); details: BT084 medulloblastoma cells, drug combinations, stronger effect = higher value;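 also: cells exposed to drugs for 96 hours; 0% = vehicle DMSO and 100% = high DMSO full killing control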
[2] = RCMB18 cell growth, single agent and combined, cisplatin and BGB IC40 combos (AID 1671462; in the data active = inhibition above about 80%;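 also: cells exposed to compound for four days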); details: RCMB18 medulloblastoma cells, stronger effect = higher value
[3] = CRL1545 cell growth, single agent and combined, cisplatin and BGB IC20 combos (AID 1671464; in the data active = inhibition above about 80%;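 also: cells exposed to compound for 96 hours before readout; 0% = vehicle DMSO and 100% = high DMSO killing control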); details: CRL1545 osteosarcoma cells, stronger effect = higher value
[4] = P. berghei load reduction in hepatocytes – cell-based, HepG2, luciferase luminescence, HepG2 viability, primary screen (AID 624349);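 also: 100% = mean of DMSO negative control wells on the same plate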; details: P. berghei liver stage in HepG2, luciferase luminescence, concentration not given here; parasite load remaining: stronger effect = lower value; viability: measured here: HepG2 viability without parasites
[5] = viability loss with induced miR-34 in A549 – imaging, A549 dox-inducible miR-34, nuclei and caspase counts, primary screen (AID 1347080;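 active = compounds whose cell count with miR-34 switched on is under 0.7 times the count with it off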); details: A549 miR-34 inducible, Hoechst nuclei count, 48 h
[6] = MELAS cybrid and Rieske KO viability enhancers – cell-based, MELAS cybrids, Rieske KO mouse fibroblasts, CellTiter-Glo, primary screen (AID 1508586;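 active = mean z-score across replicates of 1.96 or higher in either the MELAS or the Rieske mutant cell line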;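 also: z relative to plate mean and SD of compound and empty wells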); details: low glucose
[7] = compounds altering viability of human ES cells (AID 493140; call rule not given here;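 also: cells exposed to compounds for four days before counting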); details: human embryonic stem cell survival screen; stronger effect = higher value
[8] = stronger effect = lower value, cell number ratio, induced over uninduced
[9] = measured here: relative caspase fold change +Dox/-Dox
[10] = measured here: total cells with miR-34 induction, stronger effect = lower value
[11] = measured here: total cells without miR-34 induction
[12] = MELAS cybrid survival, CellTiter-Glo 48 h, stronger effect = higher value
[13] = Rieske KO mouse fibroblast survival, CellTiter-Glo 72 h

**Q.** Which inhibition ([1]; cisplatin combination, at 0.5 µM) does the source give for `CN(C)CC(=O)Nc1ccc2[nH]c(=O)c3ccccc3c2c1` here?
**A.** -11% and 0.828% and -68.7%

**Q.** What about the inhibition ([1]; cisplatin combination, at 5 µM) of the same compound?
**A.** -4.17% and -13.1% and -46%

**Q.** What about the inhibition ([1]; measured here: BGB IC40 combination 0.05 uM, at 0.05 µM) of the same compound?
**A.** 25% and 2.93% and -19.8%

**Q.** What about the inhibition ([1]; single agent, at 5 µM) of the same compound?
**A.** -11.5% and -8.61% and -15%

**Q.** What about the inhibition ([2]; at 0.5 µM) of the same compound?
**A.** -10.8% (inactive) and -26% (inactive) and -30.1% (inactive)

**Q.** And the inhibition ([2]; cisplatin combo, at 5 µM)?
**A.** -47.6% and -22.2% and -34.1%

**Q.** And the inhibition ([2]; measured here: BGB IC40 combination, at 0.05 µM)?
**A.** 1.7% and -24.6% and -7.83%

**Q.** What about the inhibition ([2]; measured here: combination with cisplatin, at 0.5 µM) of the same compound?
**A.** -0.146% and -31.4% and -63.1%

**Q.** And the inhibition ([2]; single agent, at 5 µM)?
**A.** -17.1% and -32.1% and -45.8%

**Q.** What about the inhibition ([3]; at 0.5 µM) of the same compound?
**A.** -19.1% (inactive) and 4.9% (inactive) and -4.49% (inactive)

**Q.** And the inhibition ([3]; measured here: with BGB IC20 combination, at 0.5 µM)?
**A.** -45.9% and 5.19% and -19.6%

**Q.** What about the inhibition ([3]; measured here: with cisplatin IC20 combination, at 0.5 µM) of the same compound?
**A.** -8.03% and 2.6% and 1.49%

**Q.** What about the inhibition ([3]; single agent, at 0.05 µM) of the same compound?
**A.** 18.8% and -30.7% and 29.1%

**Q.** What about the inhibition ([3]; single agent, at 5 µM) of the same compound?
**A.** -20.3% and -21.7% and -53.8%

**Q.** With `CN(C)C/C=C(\c1ccc(Br)cc1)c1cccnc1` as the compound, how does the parasite load remaining [4] read?
**A.** 45.2% (inactive)

**Q.** What about the viability [4] of the same compound?
**A.** 47.6%

**Q.** What about the fold change [5, 8] of the same compound?
**A.** 0.924 (inactive)

**Q.** What about the fold change [5, 9] of the same compound?
**A.** 0.86

**Q.** And the cell count [5, 10]?
**A.** 8480

**Q.** What about the cell count [5, 11] of the same compound?
**A.** 9180

**Q.** What about the z-score [6, 12] of the same compound?
**A.** 0.27 (inactive)

**Q.** And the z-score [6, 13]?
**A.** 0.193

**Q.** Which parasite load remaining [4] does the source give for `C=CC1=C(C(=O)O)N2C(=O)[C@@H](NC(=O)/C(=N\OCC(=O)O)c3csc(N)n3)[C@H]2SC1` here?
**A.** 141% (inactive)

**Q.** What about the viability [4] of the same compound?
**A.** 105%

**Q.** And the fold change [5, 8]?
**A.** 0.851 (inactive)

**Q.** What about the fold change [5, 9] of the same compound?
**A.** 1.38

**Q.** What about the cell count [5, 10] of the same compound?
**A.** 8960

**Q.** What about the cell count [5, 11] of the same compound?
**A.** 10500

**Q.** What about the z-score [6, 12] of the same compound?
**A.** 0.308 (inactive)

**Q.** What about the z-score [6, 13] of the same compound?
**A.** 0.0804

**Q.** Which results are given for `CC(=O)N(CC(C)C(=O)O)c1c(I)cc(I)c(N)c1I` (stereo not drawn)?
**A.** survival [7]: 3.33 (inactive); parasite load remaining [4]: 76.2% (inactive); viability [4]: 95.9%; fold change [5, 8]: 0.901 (inactive); fold change [5, 9]: 1.42; cell count [5, 10]: 9460; cell count [5, 11]: 10500; z-score [6, 12]: 0.846 (inactive); z-score [6, 13]: 0.109

**Q.** For `O=C1NCCN1c1ncc([N+](=O)[O-])s1`, which survival [7] is on record?
**A.** 3.92 (inactive)

**Q.** And the parasite load remaining [4]?
**A.** 95% (inactive) and 83.2% (inactive)

**Q.** What about the viability [4] of the same compound?
**A.** 122% and 79.5%

**Q.** And the fold change [5, 8]?
**A.** 0.899 (inactive)

**Q.** What about the fold change [5, 9] of the same compound?
**A.** 1.68

**Q.** And the cell count [5, 10]?
**A.** 8920

**Q.** And the cell count [5, 11]?
**A.** 9920

**Q.** What about the z-score [6, 12] of the same compound?
**A.** 0.58 (inactive)

**Q.** And the z-score [6, 13]?
**A.** -0.169

**Q.** Which results are given for `OC(CCN1CCCCC1)(c1ccccc1)C1C[C@@H]2C=C[C@H]1C2` (stereo partly drawn)?
**A.** parasite load remaining [4]: 24.7% (inactive); viability [4]: 105%; fold change [5, 8]: 0.888 (inactive); fold change [5, 9]: 1.45; cell count [5, 10]: 8210; cell count [5, 11]: 9240; z-score [6, 12]: -0.0819 (inactive); z-score [6, 13]: -0.0447

**Q.** For `CC[N+](CC)(CC)CCC(O)(c1ccccc1)C1CCCCC1` (stereo not drawn), which survival [7] is on record?
**A.** 3.08 (inactive)

**Q.** What about the parasite load remaining [4] of the same compound?
**A.** 97.4% (inactive)

**Q.** What about the viability [4] of the same compound?
**A.** 92.1%

**Q.** And the fold change [5, 8]?
**A.** 0.878 (inactive)

**Q.** What about the fold change [5, 9] of the same compound?
**A.** 0.741

**Q.** And the cell count [5, 10]?
**A.** 8200

**Q.** What about the cell count [5, 11] of the same compound?
**A.** 9350

**Q.** And the z-score [6, 12]?
**A.** -0.675 (inactive)

**Q.** And the z-score [6, 13]?
**A.** -0.626

**Q.** What does the source list for `CC(=O)O[C@]1(C(C)=O)CC[C@H]2[C@@H]3C=C(C)C4=CC(=O)CC[C@@H]4[C@H]3CC[C@@]21C`?
**A.** parasite load remaining [4]: 85.6% (inactive); viability [4]: 73.5%; fold change [5, 8]: 0.942 (inactive); fold change [5, 9]: 0.745; cell count [5, 10]: 8790; cell count [5, 11]: 9330; z-score [6, 12]: -0.763 (inactive); z-score [6, 13]: -0.219

**Q.** What does the source list for `CN/C(=C/[N+](=O)[O-])NCCSCc1csc(CN(C)C)n1`?
**A.** parasite load remaining [4]: 74.7% (inactive); viability [4]: 97.8%; fold change [5, 8]: 0.889 (inactive); fold change [5, 9]: 0.967; cell count [5, 10]: 9080; cell count [5, 11]: 10200; z-score [6, 12]: 0.561 (inactive); z-score [6, 13]: -0.45

**Q.** For `CC1(C)S[C@@H]2[C@H](NC(=O)C(C(=O)O)c3ccsc3)C(=O)N2[C@H]1C(=O)O` (stereo partly drawn), which parasite load remaining [4] is on record?
**A.** 73.9% (inactive)

**Q.** And the viability [4]?
**A.** 69.2%

**Q.** What about the fold change [5, 8] of the same compound?
**A.** 0.946 (inactive)

**Q.** And the fold change [5, 9]?
**A.** 0.678

**Q.** And the cell count [5, 10]?
**A.** 9480

**Q.** And the cell count [5, 11]?
**A.** 10000

**Q.** And the z-score [6, 12]?
**A.** 0.609 (inactive)

**Q.** And the z-score [6, 13]?
**A.** 0.365

**Q.** Which results are given for `OCCN1CCN(CC/C=C2/c3ccccc3Sc3ccc(Cl)cc32)CC1`?
**A.** survival [7]: 0.583 (inactive); parasite load remaining [4]: 65.1% (inactive); viability [4]: 62.7%; fold change [5, 8]: 0.885 (inactive); fold change [5, 9]: 0.539; cell count [5, 10]: 7300; cell count [5, 11]: 8250; z-score [6, 12]: 0.382 (inactive); z-score [6, 13]: -0.231
